High-throughput results deposited in PubChem by several laboratories.
Efflux pump mplx – inhibitors of Candida antifungal efflux pumps expressed in yeast | S. cerevisiae Candida pump triplex, Nile Red efflux | inhibition, % at 10 µM | hit rate 0.44% among 330,000;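 active = plate passing quality check with inhibition over a set limit, or well fluorescence over plate mean plus 4 SD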;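 also: Nile Red retained in pooled yeast measured as flow cytometry median fluorescence; higher means more Nile Red kept so more efflux inhibition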
VLA-4 inh – inhibition in a human VLA-4 binding assay. VLA-4 expressing cells, ligand binding flow cytometry. hit rate 0.2% among 330,000. inhibition, % (about 7 µM as worked out from the volumes in the protocol); in the data active = inhibition above about 50%
AHR act – human AHR activation; P35869; AHR-responsive luciferase reporter cells, luminescence; activation, % at 5 µM; hit rate 2.5% among 320,000; in the data active = activation above about 47%
SUMO Mot1 rescue – blocks SUMOylation pathway, rescuing yeast Mot1-301 growth; S. cerevisiae Mot1-301 growth rescue, ATP luminescence, 38.5C; percent above DMSO median, 100 means doubled; growth rescue, % at 18.8 µM; hit rate 1% among 320,000; AID 2716;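 active = every valid replicate shows activation above 250% relative to neutral control wells; inactive = the rest, any valid replicate at or below 250%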
ALR inh – human ALR oxidase inhibition via reduced H2O2 | P55789 | purified ALR, DTT oxidation, H2O2 HRP-luminol luminescence | inhibition, % (no concentration beside the values) | hit rate 3.8% among 290,000 | AID 485317;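 active = mean replicate inhibition above about 79%, with every replicate also reaching it, limit read from the data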
A1 inh – inhibitors of the anti-apoptotic protein A1, read as caspase activation | MEF A1-2A-BIM cells, Caspase-Glo 3/7 luminescence, 3 h; percent of clofoctol response, vehicle zero | caspase activation, % (test concentration not listed) | hit rate 0.066% among 330,000;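 active = over half of replicate activation scores above 10%, or exactly half above 10 with the replicate mean above 10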
A number is an active result; 0 = inactive; - = no result given. Hits are enriched below; roughly 7.2% of the tested compounds scored in any of these assays.

SMILES | Efflux pump mplx | VLA-4 inh | AHR act | SUMO Mot1 rescue | ALR inh | A1 inh
CCNc1nc(NCC)n2c(SCC(=O)Nc3ccc(CC)cc3)nnc2n1 | 0 | 0 | 50 | 0 | 99 | 0
COc1ccc(S(=O)(=O)Nc2cc3c4c(c2)C(C)C(=O)N4CCC3)cc1OC (centres undefined) | 0 | 0 | 0 | 0 | 0 | 0
CCc1ccc(NC(=O)N(CCN2CCOCC2)Cc2ccc3c(c2)CCCN3CC)cc1 | 0 | 0 | 0 | 0 | 98.5 | 0
O=C(/C=C/c1cccc([N+](=O)[O-])c1)Nc1ccccn1 | 0 | 0 | 0 | - | 0 | 0
CCOCCCNCC(=O)Nc1ccccc1N1CCOCC1 | 0 | 0 | 0 | 0 | 97 | 0
C=C1C(C(=O)Nc2ccc(F)cc2)C1C(=O)Nc1ccc(F)cc1 (centres undefined) | 0 | 0 | 0 | 0 | 0 | 0
CCOc1cc(/C=C(\C#N)c2nc3ccccc3[nH]2)ccc1OC(C)C(=O)O (centres undefined) | 0 | 0 | 0 | 0 | 98 | 0
O=C(CN(C(=O)Cn1nnc(-c2ccc(F)cc2)n1)c1ccc(F)cc1)NC1CCCC1 | 0 | 0 | 0 | 0 | 0 | 0
Cc1cccc(C)c1NC(=O)NCCCN1CCN(c2ccccc2)CC1 | 0 | 0 | 0 | 0 | 82 | 0
COc1ccc(-n2nnnc2SCC(=O)Nc2cccc(NC(C)=O)c2)cc1OC | 0 | 0 | 0 | 0 | 99 | 0
Cc1c(N=C2SCC(=O)N2/N=C\c2ccc(Br)cc2)c(=O)n(-c2ccccc2)n1C | 0 | 0 | 0 | 0 | 92.3 | 0
CCOc1ccc(NC(=O)CSc2nc(=O)n(CCN3CCOCC3)c3c2CCCC3)cc1 | 0 | 0 | 0 | 0 | 0 | 0
CC1(C)S[C@@H]2[C@H](NC(=O)COc3ccccc3)C(=O)N2C1C(=O)OCC1CCCCC1 (some centres undefined) | 0 | 0 | 0 | 326.7 | 0 | 0
COC(=O)[C@@]1(C)[C@H]2C(=O)N(Cc3ccccc3)C(=O)[C@H]2[C@H]2CN(C)C(=NC3CCCCC3)N21 | 0 | - | - | - | - | -
